Experimental findings from the supplement of paper PMC10105736 are described below.

Common to all, as to assay: MAPPIT interaction score (arbitrary units); higher = stronger binary interaction signal, active = hit call of the paper
The target in one assay is CG10483. As to conditions: MAPPIT configuration: N-N; pair source set: DPIM.
For a further assay, the target named is CG4847. As to conditions: MAPPIT configuration: N-N; pair source set: DPIM.
The target in another assay is twin. The settings on record: MAPPIT configuration: N-N; pair source set: DPIM.
The next assay deals with CG11327. As to conditions: MAPPIT configuration: N-C; pair source set: screen_3.
Another assay deals with CG11555. As to conditions: MAPPIT configuration: N-N; pair source set: Curagen_high_conf.
A further assay concerns the target CG5708. As to conditions: MAPPIT configuration: N-C; pair source set: screen_4.
The next assay has as its target CG11149. The settings on record: pair source set: RRS.
A further assay deals with CG14323. The settings on record: MAPPIT configuration: N-N; pair source set: RRS.
For the next assay, the target named is CG34268. As to conditions: MAPPIT configuration: N-N; pair source set: RRS.
The target of another assay is CG10510. As to conditions: MAPPIT configuration: N-N; pair source set: Finley_Y2H.
The next assay concerns the target CG31111. The settings on record: MAPPIT configuration: N-N; pair source set: DPIM.
The target in the next assay is CkIIbeta.
A further assay concerns the target Pkc98E. The settings on record: MAPPIT configuration: N-N; pair source set: Finley_Y2H.
Another assay addresses CG10918. As to conditions: MAPPIT configuration: N-N; pair source set: Finley_Y2H.

A number with no mark means an inactive call.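 Rule for the calls: active = MAPPIT score above the 99th percentile of random reference set scores in the same batch; inactive = at or below it.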
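Note: HEK293T cells with Epo stimulation, STAT-responsive firefly luciferase reporter, fold induction versus unstimulated cells divided by the larger fold induction of two negative controls lacking either bait or prey.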

B1: CG1785 (protein)
chain: MTAVEPATKKKRISKKNKSAWRKTDIQDVEQFLEDQRQEERVGTFADKQDEDLFVVDSSLPKTKATVLSVKQKRKLNAKKPMRSYQALENTSKVQDPIAKRNHVRQKKNGRNIELEVCNPTKPRHRQANSDRAQYYVKLEQRLADKKNKKLDVEKDIWQEVDFRDEIPGLKDEKGWISRELALHTAGNIGKKVVKTHASLHHKTTKAKKFELPHPGMSYNPAPEDHQALIDQVVEREEGIIKKEQHLKRVTTSMFSKVTPEERDRRRLNEMSQGMDEEEGSELDEDVQTNGKKKEDDDEKPYHTINAPVENKKKSKQARRNELKQKELARQTELKRKLKQQTADLIRIKSIRHELDDEEEDLNDLKKRRKQRAEKAKFEPKRLGRHKFEEPDLDVNLPEDIAGNLRNVKTESSLLKDRFHTLQRNNMLPTTKLVSRKKSKVKRFERNSHKEPGVSYNDLKERRRAAAAAAKATANIKI
On to B1, for which the results for the MAPPIT interaction score with CG10483, with CG4847 and with twin were 0.068, 0.0294 and -0.15, respectively.

B2: Eh (protein)
chain: MNCKPLILCTFVAVAMCLVHFGNALPAISHYTHKRFDSMGGIDFVQVCLNNCVQCKTMLGDYFQGQTCALSCLKFKGKAIPDCEDIASIAPFLNALE
Regarding B2, the MAPPIT interaction score in the assay with CG11327 was 1.52.

B3: PolE2 (protein)
chain: MDVDLLPLRKRITNTFKLCGFLIRSENSSYLAEQLLPFDAAERDKWLTVITENLQSQKLLTPHVERAALEKAINELNRVGLDEGETVFALIDAFTVPRFRYNQRIKKFELDTQPRQLLTAPRMKSDYMQQRYAMLLQKTLRHDLFAPAVIQDGVGAEAQAKKFKLQFAENLLATSAMKEAVVLGLLTQLKEGKFYVEDPTGCVQLDLTGARFHAGFFCEGCFVLAEGNYNNGVLKVDGLGFPPAEPANSSRAFFGTANTWGGESAKLLKYSAGLQELERTNTETTIVFLSDVRLDLPVVMEKLRQLFVGYDSCPPQAIVLMGPFTASTRNHHELRHHLDALGGLAAGCEQLKKQTDLILVPSSEDPTAPNILPRAPIPECLAAGLLKAWPRTQLATNPCRLQYCTQQIVVCRLDLMAKFCRNTLHFPEDTSQIEQHFARTIVCQGHLVPIHPIAMPVHWDYDPALWLYPLPDLIVMGDSCQSFSSSQHGCTVLNTGSFVKSKFAFKVYIPATRTIEDSEIPDELE
On to B3, for which the MAPPIT interaction score is 0.14 with CG11555 and 1.19 in the assay with CG5708.

B4: wuho (protein)
chain: MCTTISFAEPEIVLGHGRRVLFVNPDDLQIFKEIELPPDLGLKGHTSQSQESCTAAAAASTATAASGQAPGGKEQQLANQPEEGGTSASASGLGCATSTSVQNVAYSPDGQLLAVTTSGKQKALLLYRSRPENARLLSARPLARASSALRFCSDSSSILVTDKTGDCYQYDCVEVEAPPRLLLGHLSVVYDILWSEDQQHIITCDRDDKIRVTNYPATFDIHSYCLGHREFVSGLALLTEQHIASASGDKTLRVWNYIQGKELLQHELPAPAVRLLVRQLEPEKVFQAAVLFYEHVDALGLYRLERSSDDTWSVTATQLVCAEAGSWSISNFTLTSDRIYITGAENERLSLRVYDIATGQPASSGVPEGWLKMVLDGLGANEEGAPPFIPEDLSVWFKKRFDNVSDYLERKKRRIEEQQQQKCG
Consider B4, for which the MAPPIT interaction score was 0.206 with CG11149 (MAPPIT configuration: N-C), -0.175 with CG11149 (MAPPIT configuration: N-N), 0.00913 with CG14323 and 0.0545 with CG34268.

B5: CkIIalpha (protein)
chain: MTLPSAARVYTDVNAHKPDEYWDYENYVVDWGNQDDYQLVRKLGRGKYSEVFEAINITTTEKCVVKILKPVKKKKIKREIKILENLRGGTNIITLLAVVKDPVSRTPALIFEHVNNTDFKQLYQTLTDYEIRYYLFELLKALDYCHSMGIMHRDVKPHNVMIDHENRKLRLIDWGLAEFYHPGQEYNVRVASRYFKGPELLVDYQMYDYSLDMWSLGCMLASMIFRKEPFFHGHDNYDQLVRIAKVLGTEELYAYLDKYNIDLDPRFHDILQRHSRKRWERFVHSDNQHLVSPEALDFLDKLLRYDHVDRLTAREAMAHPYFLPIVNGQMNPNNQQ
B5: the MAPPIT interaction score in the assay with CG10510 is 0.0158; in the assay with CG31111 it was 0.429; in the assay with CkIIbeta (MAPPIT configuration: N-C, pair source set: Lit-BM-16), 3.22; with CkIIbeta (MAPPIT configuration: N-N, pair source set: Lit-BM-16), 4.3 (active); with CkIIbeta (MAPPIT configuration: N-N, pair source set: screen_1), 4.3 (active); with Pkc98E it was 0.257.

B6: Fer2LCH (protein)
chain: MKFFVALALFACLGSLALAKDDEYCQNTVITACSTSAFSANSICNARFAGIDHIEPEIQSYINANLAKSYDYLLLATHFNSYQKNRPGFQKLYQGLSDRSFEDSIALIKQVTRRGGIVDFNTRHESSGSVSTKRGTLEVDELHSLALALDTEKQLATGATHVHSRATHATDAERDPELAHYFEENFLGKQAESVRKLSGYANDLAKLMKVPDPSLSVYLFDEYLQKQ
On to B6, for which, in the assay with CG10918, the MAPPIT interaction score was 0.0432.
